HCMV antiviral – qHTS Assay for inhibitors of the human cytomegalovirus (HCMV). HFF cells, HCMV-luciferase reporter, 72 h; hits give low values. activity change, negative = inhibition, % at 57.5 µM. hit rate 4.5% among 410,000. AID 1259415, 2018; in the data active = activity change below about -60%; inconclusive = no clear call, values can overlap the other calls; inactive = above about -39%; note: % is set by controls: 0 for no effect and ±100 for the full control effect
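Luciferase read-out from HCMV-luciferase-infected HFFs (MOI 1 PFU/cell) 72 h post infection at 37C; compounds added after 16 h cell attachment; activity normalized between buffer-only basal and Salinomycin (10uM) inhibitor controls.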
HCV inh – qHTS Assay for Inhibitors of Hepatitis C Virus (HCV). Huh7.5.1 HCVcc-Cre infection, luciferase reporter, 44 h. Potency, µM (series often up to 41.8 µM), inactives show at the top dose activity change, negative = inhibition, usual class: inhibitors. hit rate 3.4% among 340,000. AID 651820, 2012; note: potency is the fitted concentration of half-maximal effect; % is set by controls: 0 for no effect and ±100 for the full control effect
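Whole-lifecycle infectious HCVcc-Cre system; cells 1,000/well, compound then virus (~0.5 moi) added 4 h after plating, 44 h culture. Luciferase read 15 sec following 15 min substrate incubation, room temp.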
Shiga toxin inh – A qHTS for Small Molecule Inhibitors of Shiga Toxin; Vero cells, Shiga toxin protein synthesis inhibition reporter; AID 2315, 2010; hit rate 9.2% among 290,000; inhibition, % at 38.7 µM; in the data active = inhibition mostly above about 28%, no sharp cut-off; inactive = mostly below about 43%; note: 0% is about no effect
Pf growth 48h – Primary qHTS for delayed death inhibitors of the malarial parasite plastid, 48 hour incubation; Potency, µM (series often up to 28.7 µM), for the others: top-dose activity change, negative = inhibition, most hits filed as inhibitors; P. falciparum luciferase growth in erythrocytes, 48 h; AID 504832, 2011; hit rate 5.9% among 310,000; note: potency is the fitted concentration of half-maximal effect; % is set by controls: 0 for no effect and ±100 for the full control effect
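Growth was read as firefly luciferase luminescence after a 48 h, 37 C, 5% CO2 exposure of compounds to reporter-bearing P. falciparum cultures (0.1% parasitemia, 2% hematocrit final) in Albumax-supplemented RPMI 1640.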
Cycloheximide cs – Cycloheximide Counterscreen for Small Molecule Inhibitors of Shiga Toxin. cell reporter, cycloheximide protein synthesis inhibition counterscreen. max response, %. hit rate 12% among 300,000; in the data active = max response mostly above about 13%, no sharp cut-off; inactive = mostly below about 14%; note: read at 38.3 µM for the half of the compounds with a filed dose; 0% is about no effect
Pf growth 96h – Primary qHTS for delayed death inhibitors of the malarial parasite plastid, 96 hour incubation; P. falciparum luciferase reporter growth, 96 h; Potency, µM (top dose mostly 28.7 µM), inactives show top-dose activity change, negative = inhibition, hits mostly inhibitors; hit rate 6.9% among 320,000; note: potency is the fitted concentration of half-maximal effect; % is set by controls: 0 for no effect and ±100 for the full control effect
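Compounds incubated with erythrocytes infected by luciferase-expressing P. falciparum (2% hematocrit, 0.05% parasitemia final) for 96 hours, 37 C in 5% CO2. Growth inhibition scored as decreased luciferase luminescence.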
* hit, by the source's call; ? = inconclusive; . = no result given; + = active, no number; [ ] = another dose, or the depositor's remark. Rows were chosen to be rich in hits. Some 21% of all compounds tested hit in one or more screens of this group. Unless noted, calls come from the whole dose curve; as a rule, active = well fitted inhibition curve with a large enough effect; inconclusive = small, poorly fitted or top-dose-only effect, or another doubt; inactive = no such curve, though single readings can be large or run the other way.

SMILES	HCMV antiviral	HCV inh	Shiga toxin inh	Pf growth 48h	Cycloheximide cs	Pf growth 96h
CCN1CCN(Cc2ccc(NC(=O)c3ccc(C)c(NC(=O)c4nccnc4N)c3)cc2C(F)(F)F)CC1	-73.3*	10µM*	-16.3	5.22µM*	-14.2	2.62µM*
Cc1ccc(Cn2nnnc2CN2CCC(n3nnc4cc(C(F)(F)F)ccc43)CC2)cc1	3.5	?	-9.6	?	8.4	-15.4%
C[C@H](NC(=O)c1nc[nH]c1C(=O)NC1CCN(C(=O)OC(C)(C)C)CC1)C(=O)OC(C)(C)C	-20.2	1.2%[8.37 µM]	-8.9	-10.3%	3.1	?
Cc1ccc(C)c(OCC(=O)O/N=C(\N)c2ccccn2)c1	35.3	-16.9%	87.8*	147.6%	27.6*	130.5%
NC(Cc1ccccc1)c1csc(NC(=O)c2cccc(OC(F)(F)F)c2)n1 (centres undefined)	-101.1*	.	.	.	.	.
CCOC(=O)c1oc2c(c1C)-c1nn(Cc3cccc(Cl)c3)cc1CC2	-29.0	.	.	.	.	.
Cc1[nH]c(=O)[nH]c(=O)c1/C=N/NC(=O)[C@@H](N)CC(C)C	-37.3	?	29.7	5.22µM*	16.3*	?
O=C(NC1CC1)c1cccc(NC(=O)C2CCN(S(=O)(=O)c3cccc(C(F)(F)F)c3)CC2)c1	0.0	-4.0%	.	.	.	.
CC/C(=N\NC(=O)c1ccc(N2CCCC2=O)cc1)c1ccccc1	21.5	12.6%	4.1	6.9%	-2.8	?
CCOc1ccc(NS(=O)(=O)c2ccc(NS(=O)(=O)c3cccs3)cc2)cc1	24.3	8.4%	-10.5	23.6%	-3.1	21.6%
COc1cc2cccc(OC)c(=O)c2c(O)c1OC	147.2	5.0%	23.0	58.0%	33.8*	101.1%
COc1ccc(N2C(=O)c3ccc(C(=O)Nc4ccccc4OC)cc3C2=O)cc1	-37.5	0.5%	-8.2	2.7%	-1.7	-12.1%
Cc1ccc2oc(=O)c(/C=C(\O)c3ccccc3)nc2c1	0.0	-11.8%	19.5	16.6%	1.6	23.5%
CCC(C)C(NC(N)=O)C(=O)Nc1ccc(OCc2ccccc2)cc1 (centres undefined)	-30.2	-19.0%	26.2*	7.1%	22.0*	88.4%
Oc1c(CN2CCOCC2)cc(CN2CCOCC2)cc1CN1CCOCC1	-17.9	18.0%	.	.	.	.
COc1ccc(S(=O)(=O)N(C(C)=O)c2ccc(OC(C)=O)c3ccccc23)cc1[N+](=O)[O-]	-30.2	?	8.8	6.57µM*	0.8	-2.5%
COC1C=COC2(C)Oc3c(C)c(O)c4c(O)c(c(CN5CCN(C)CC5)c(O)c4c3C2=O)NC(=O)C(C)=CC=CC(C)C(O)C(C)C(O)C(C)C(OC(C)=O)C1C (centres undefined)	2.8	6.9%	.	.	.	.
Cn1c(SCC(=O)Nc2ccccc2F)nnc1-c1cccs1	27.0	-8.5%	43.4*	-3.4%	26.0	34.0%
CNC(=O)c1nc(C)n(-c2cc(Cl)ccc2Cl)n1	-2.6	10.9%	42.0	0.1%	28.5*	-12.6%
Cc1ccc(C(=O)Nc2ccc(N3CCOCC3)cc2)cc1	-35.8	?	36.2	?	64.6*	?
CN(C)C(=O)Oc1ccnc2cc(Cl)ccc12	+	-6.6%	-1.7	-15.2%	2.1	17.3%
CCOc1ccc(NS(=O)(=O)c2ccc3ncsc3c2)cc1	-10.7	-4.6%	-4.4	-4.9%	0.8	3.7µM*
CC(CCc1ccccc1)NC(=O)CSc1n[nH]c(-c2ccccc2Cl)n1 (centres undefined)	5.1	.	.	.	.	.
CC(C)CC(=O)c1c[nH]c(C(=O)NCCCN2CCOCC2)c1	23.1	12.1%	-3.1	14.3%	5.9	22.0%
CCc1nnc(SCC(=O)N2CCCC(N3CCN(c4ccccc4C)CC3)C2)o1 (centres undefined)	60.1	-1.5%	-2.8	?	-2.4	?
SMILES	HCMV antiviral	HCV inh	Shiga toxin inh	Pf growth 48h	Cycloheximide cs	Pf growth 96h
O=C(CCN1CCOCC1)NCC(=O)Nc1ccc(Br)cc1C(=O)c1ccccc1	-13.8	0.0%	-17.4	11.3%	-1.1	13.1µM*
COc1ccc(C(=O)NCC(=O)N2CCN(c3ccc(F)cc3)CC2)cc1	-64.0*	7.7%	-10.0	-18.1%	-2.9	-9.8%
CCOC(=O)CSc1nnc2n(-c3ccccc3)c(=O)c3c4c(sc3n12)CC(C(C)(C)C)CC4 (centres undefined)	35.4	.	.	.	.	.
COc1ccccc1NC(=O)C1=C(C)NC(=O)NC1c1ccccc1[N+](=O)[O-] (centres undefined)	93.9	-5.6%	45.4*	?	30.2*	?
CC1CCCN(CC(=O)Nc2ccc(S(=O)(=O)N3CCCCCC3)cc2)C1 (centres undefined)	-5.5	-17.5%	-10.0	-24.8%	-2.4	-16.9%
C=CCNc1nc(Cl)nc(Nc2ccc([N+](=O)[O-])cc2)n1	12.0	5.0%	-7.5	15.7%	-0.6	2.33µM*
CCOc1ccc(CCNC(=O)c2cc3sc(Cl)cc3n2C)cc1OCC	-9.5	7.08µM*	26.3	-5.7%	19.2	-5.8%
O=C1C2C3C=CC(CC3)C2C(=O)N1c1cccc(Br)c1 (centres undefined)	-11.2	26.1%	-2.1	-24.5%	-2.6	-14.4%
CC1(c2nnc(-c3cccc(Cl)c3)o2)CC(c2cccc([N+](=O)[O-])c2)=NO1 (centres undefined)	-11.3	7.94µM*	-2.2	14.6%	-1.6	40.4%
Cc1cccc(Cn2c(=O)c3c(nc4n3CCCN4Cc3ccccc3)n(C)c2=O)c1	-29.0	11.2µM*	-1.2	13.1µM*	-3.2	.
CCOC(=O)c1c(C)oc2nc(C)nc(NCc3cccc(OC)c3)c12	-1.3	.	.	.	.	.
CCC(C)n1c(C)nc2c(c1=O)c1nc3ccccc3nc1n2CCC1=CCCCC1 (centres undefined)	-88.4*	17.4%	-9.9	13.1µM*	1.2	11.7µM*
Cc1csc(NC(=O)c2ccc(C)c([N+](=O)[O-])c2)n1	21.0	-22.4%	45.1	282.1%	41.9*	?
CCOC(=O)c1cccc(NC(=O)NC(C)c2c(-n3cccc3)sc3c2CCN(C)C3)c1 (centres undefined)	-37.3	.	.	.	.	.
CCCOc1ccc(CSC2=NCCN2)cc1[N+](=O)[O-]	-20.4	3.3%	-3.2	14.7µM*	-3.4	?
COC(=O)[C@@]1(Cc2ccc(OC)cc2)[C@H]2c3cc(C(=O)N4CCCC4)n(Cc4ccc(S(C)(=O)=O)cc4)c3C[C@H]2CN1C(=O)c1ccccc1	-65.5*	.	.	.	.	.
COC(=O)C1=C(c2cccc(OCc3ccccc3)c2)C[C@@H]2CC[C@H]1N2C(=O)NCCOc1ccc(OC)cc1	-29.3	?	.	7.38µM*	.	?
CCOC(=O)C1CCCN(S(=O)(=O)c2ccc3[nH]c(=O)ccc3c2)C1 (centres undefined)	10.3	.	.	.	.	.
CCN1CCN(C(=O)C2CCCN(S(=O)(=O)c3cccc4nsnc34)C2)CC1 (centres undefined)	-14.4	14.5%	-3.5	-7.4%	-3.2	?
CC(C)(C)NC(=O)C(=O)N/N=C/c1cccs1	26.6	-1.5%	67.4*	86.3%	37.3*	109.1%
COC(=O)C1C(O)C(C)C(O)C(C)/C=C\C=C(/C)C(=O)Nc2c(C)c(OC(C)=O)c3c(c2O)C(=O)C(C)=C2OCOC(=C23)/C(C)=C/C(C)(O)C(O)C(C)C1O (centres undefined)	9.9	4.1%	-8.6	11.7µM*	-5.8	9.28µM*
C/C(O)=C\c1nc2ccccc2oc1=O	7.9	-3.5%	47.0*	?	24.7*	?

Bioassay records deposited in PubChem by National Center for Advancing Translational Sciences (NCATS).
